Bioassay records: PubChem BioAssay, several laboratories
Hits are enriched below; roughly 28% of the tested compounds scored in any of these assays.
PLK1 PBD inh = blocks phosphopeptide binding to human Plk1 polo box domain. Plk1 PBD phosphopeptide binding, fluorescence polarization. inhibition, %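 (tested at about 20 µM)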. 0.13% of 97,000 active; in the data active = inhibition above about 34%, passing the limit was not always enough
Target sequence (P53350 whole entry, looked up, the tested form may be a part): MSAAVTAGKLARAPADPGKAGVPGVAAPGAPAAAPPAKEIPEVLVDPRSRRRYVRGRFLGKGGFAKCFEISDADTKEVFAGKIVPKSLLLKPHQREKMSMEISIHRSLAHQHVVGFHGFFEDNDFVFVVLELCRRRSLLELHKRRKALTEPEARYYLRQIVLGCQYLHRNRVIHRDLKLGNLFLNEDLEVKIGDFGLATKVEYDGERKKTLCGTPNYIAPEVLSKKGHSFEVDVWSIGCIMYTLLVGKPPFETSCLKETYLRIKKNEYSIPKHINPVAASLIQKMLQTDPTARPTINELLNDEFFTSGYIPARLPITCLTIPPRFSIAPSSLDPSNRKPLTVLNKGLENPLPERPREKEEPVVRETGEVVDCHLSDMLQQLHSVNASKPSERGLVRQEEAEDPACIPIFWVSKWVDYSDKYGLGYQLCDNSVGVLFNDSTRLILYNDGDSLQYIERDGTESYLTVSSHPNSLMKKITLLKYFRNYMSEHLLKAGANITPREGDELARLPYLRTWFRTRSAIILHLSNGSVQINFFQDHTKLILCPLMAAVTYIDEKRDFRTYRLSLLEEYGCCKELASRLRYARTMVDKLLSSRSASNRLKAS
CYP2C19 act = cytochrome P450 2C19 (human) activation | P33261 | recombinant CYP2C19, luciferin-H EGE luminescence; active compounds read high; 0 = fully inhibited enzyme, 1 = untreated enzyme | activation factor at 5 µM | 96,000 tested, under 10 active;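 active = activation factor of at least 2 at 5 µM in the primary screen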;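 note: 0 = wells with 2.5 mM tranylcypromine and 1 = vehicle-only wells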
CYP2C9 inhib = human CYP2C9 inhibition; inhibition, % at 5 µM; 20% of 96,000 active; CYP2C9 Supersomes, luciferin-H conversion, luminescence; P11712;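 active = blocking of liver enzyme CYP2C9 beyond about 50% at 5 µM, limit read from the data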
PLK1 kinase inh = blocks human PLK1 kinase activity | P53350 | recombinant PLK1 kinase, TR-FRET peptide phosphorylation | inhibition, % at 10 µM | 0.53% of 97,000 active | AID 619;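 active = inhibition of 50% or more in the single-concentration screen; inactive = inhibition below 50%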;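 note: 0% = DMSO max control and 100% = H-89 dihydrochloride min control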
CYP2C19 inhib = inhibitors of human CYP2C19; P33261; CYP2C19 Supersomes, luciferin-H EGE luminescence, 30 min; inhibition, % at 5 µM; 21% of 96,000 active;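 active = CYP2C19 inhibition above a set limit at 5 µM in the primary screen, cut at about 50% in these data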;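 note: plate controls were negative control wells for no effect and 2.5 mM tranylcypromine positive control for full effect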
CYP2C9 activ = activators of human CYP2C9; activation factor at 5 µM; 1.4% of 96,000 active; AID 1024; recombinant CYP2C9, luciferin-H conversion, luminescence; active compounds read high; factor 1 = untreated enzyme, 0 = blocked; P11712;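 active = activation factor of 2 or more for CYP2C9 at a 5 µM dose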;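 note: 0 = sulfaphenazole-blocked wells and 1 = vehicle-only wells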
* = called active by the depositor.

CC1Oc2ccccc2N(CC(=O)NCCc2ccccc2)C1=O (stereo not drawn) was read as PLK1 PBD inh -3, CYP2C19 act 0.1, CYP2C9 inhib 26, PLK1 kinase inh -7, CYP2C19 inhib 94* and CYP2C9 activ 0.7.
Cc1ccc(C(c2nnnn2C2CCCC2)N2CCN(c3nc4ccccc4s3)CC2)cc1 (stereo not drawn) was read as PLK1 PBD inh 19 and PLK1 kinase inh -12.
Screening COc1ccc(-n2c(Cc3cccn3C)nnc2SCC(=O)Nc2ccccc2)cc1 returned PLK1 PBD inh -27, CYP2C19 act 0.8, CYP2C9 inhib 80*, PLK1 kinase inh -2, CYP2C19 inhib 25 and CYP2C9 activ 0.2.
Screening CCC(C)(C(=O)NC1CCCC1)N(C(=O)c1cnccn1)c1c(C)n(C)n(-c2ccccc2)c1=O (stereo not drawn) returned PLK1 PBD inh 3, CYP2C19 act 1.1, CYP2C9 inhib -12, PLK1 kinase inh -11, CYP2C19 inhib -14 and CYP2C9 activ 1.1.
Screening CCOc1cc(C2/C(=C(\O)c3cc(C)ccc3C)C(=O)C(=O)N2CCN(C)C)ccc1O (stereo not drawn) returned PLK1 PBD inh -7, CYP2C19 act 1.1, CYP2C9 inhib -5, PLK1 kinase inh -8, CYP2C19 inhib -14 and CYP2C9 activ 1.
Screening COc1ccc2nc(SCC(=O)/C(C#N)=C(\C)N)[nH]c2c1 returned PLK1 PBD inh -8, CYP2C19 act 0.7, CYP2C9 inhib 15, PLK1 kinase inh -9, CYP2C19 inhib 33 and CYP2C9 activ 0.8.
Cc1c(Cc2ccccc2)c(=O)oc2cc(OC(=O)c3ccccc3)ccc12 was read as PLK1 PBD inh -4, CYP2C19 act 0.4, CYP2C9 inhib 40, PLK1 kinase inh -13, CYP2C19 inhib 60* and CYP2C9 activ 0.6.
`O=C(c1ccco1)N1CCN(c2ccc(Cl)c(Cl)c2)CC1` gave PLK1 PBD inh -5 and PLK1 kinase inh -4.
For Fc1ccc(C(c2nnnn2C2CCCC2)N2CCN(Cc3ccccc3)CC2)cc1 (stereo not drawn) the results were CYP2C19 act 0.6, CYP2C9 inhib 6, CYP2C19 inhib 36 and CYP2C9 activ 0.9.
`Cc1cc(Cl)c(S(N)(=O)=O)cc1OCC(N)=O` gave PLK1 PBD inh -6, CYP2C19 act 1.1, CYP2C9 inhib -4, PLK1 kinase inh -5, CYP2C19 inhib -5 and CYP2C9 activ 1.
`COc1ccc(C(=O)NCCn2ccc3ccccc32)cc1` gave PLK1 PBD inh 20, CYP2C19 act 0.2, CYP2C9 inhib -20, PLK1 kinase inh -27, CYP2C19 inhib 78* and CYP2C9 activ 1.2.
For Clc1ccc(OCc2nnc3n2N=C(c2ccc4c(c2)OCCO4)CS3)c(Cl)c1 the results were CYP2C19 act 0.3, CYP2C9 inhib 97*, CYP2C19 inhib 74* and CYP2C9 activ 0.
For COc1ccc(OC)c(NC(=O)c2cn(C)c(=O)c3cc(OC)c(OC)cc23)c1 the results were PLK1 PBD inh -17, CYP2C19 act 0.7, CYP2C9 inhib 74*, PLK1 kinase inh -11, CYP2C19 inhib 32 and CYP2C9 activ 0.3.
For CCOC(=O)C(CC)(CC)C(=O)/C=C/c1ccc(Br)cc1 the results were PLK1 PBD inh 12, CYP2C19 act 0.9, CYP2C9 inhib 20, PLK1 kinase inh -4, CYP2C19 inhib 14 and CYP2C9 activ 0.8.
Screening COc1ccccc1-c1c(C)c(C)nc(N)c1C#N returned PLK1 PBD inh -2, CYP2C19 act 0.9, CYP2C9 inhib 1, PLK1 kinase inh 4, CYP2C19 inhib 13 and CYP2C9 activ 1.
`Cc1ccc2[nH]c(=O)c(CN(Cc3ccccc3)Cc3nnnn3C3CCCC3)cc2c1` gave PLK1 PBD inh 1, CYP2C19 act 0.1, CYP2C9 inhib 66*, PLK1 kinase inh -15, CYP2C19 inhib 93* and CYP2C9 activ 0.3.
`CCC1CCCCN1C(=O)CSc1nnc(-c2ccc3c(c2)OCCO3)o1` (stereo not drawn) gave PLK1 PBD inh -7, CYP2C19 act 0, CYP2C9 inhib 80*, PLK1 kinase inh -7, CYP2C19 inhib 99* and CYP2C9 activ 0.2.
`Cc1cc(-c2nc3c4c5c(sc4[nH]c(=O)n3n2)CCC5)c(C)o1` gave PLK1 PBD inh -19, CYP2C19 act 1.1, CYP2C9 inhib 51*, PLK1 kinase inh -12, CYP2C19 inhib -12 and CYP2C9 activ 0.5.
`Cc1[nH]nc2c1C(c1cn[nH]c1-c1ccc(F)cc1)C(C#N)=C(N)O2` (stereo not drawn) gave PLK1 PBD inh 2, CYP2C19 act 0.8, CYP2C9 inhib 13, PLK1 kinase inh 28, CYP2C19 inhib 15 and CYP2C9 activ 0.9.
`CCCCN1C2CCCC1CC(NC(=O)N(C(C)C)C(C)C)C2` (stereo not drawn) gave PLK1 PBD inh 2 and PLK1 kinase inh -3.
`COc1ccccc1NC(=O)CCN1CCN(CCC(=O)Nc2ccccc2OC)CC1` gave CYP2C19 act 0.8, CYP2C9 inhib 16, CYP2C19 inhib 22 and CYP2C9 activ 0.8.
CCCC(c1nnnn1C(C)(C)CC)N(CCCO)Cc1cc2cc(C)cc(C)c2[nH]c1=O (stereo not drawn) was read as PLK1 PBD inh 6, CYP2C19 act 0.6, CYP2C9 inhib 53*, PLK1 kinase inh -16, CYP2C19 inhib 43 and CYP2C9 activ 0.5.
Screening CCCC(C)NC(=O)c1cc(Cl)ccc1OC (stereo not drawn) returned PLK1 PBD inh -6, CYP2C19 act 0.6, CYP2C9 inhib -252, PLK1 kinase inh 0, CYP2C19 inhib 44 and CYP2C9 activ 3.5*.
For COCCn1c(SCC(=O)OC(C)C)nnc1-c1ccccc1 the results were PLK1 PBD inh -13, CYP2C19 act 0.6, CYP2C9 inhib -1, PLK1 kinase inh -12, CYP2C19 inhib 36 and CYP2C9 activ 1.
Screening Cc1ccc(-c2noc(CN3C(C)CCCC3C)n2)cc1 (stereo not drawn) returned PLK1 PBD inh -15, CYP2C19 act 0.5, CYP2C9 inhib 36, PLK1 kinase inh -7, CYP2C19 inhib 51* and CYP2C9 activ 0.6.
CC(=O)c1c(C(C)=O)c(C)n(-c2nc(-c3ccc(C)c(C)c3)c(C)s2)c1C was read as PLK1 PBD inh -14, CYP2C19 act 1, CYP2C9 inhib 4, PLK1 kinase inh -7, CYP2C19 inhib -1 and CYP2C9 activ 1.
`Cc1nnc2ccc(N3CCN(c4cccc(C(F)(F)F)c4)CC3)nn12` gave CYP2C19 act 0.7, CYP2C9 inhib 16, CYP2C19 inhib 29 and CYP2C9 activ 0.8.
For CCOC(=O)C1(C)NC(c2ccc(N(C)C)cc2)C2C(=O)N(CC)C(=O)C21 (stereo not drawn) the results were PLK1 PBD inh 10, CYP2C19 act 0.9, CYP2C9 inhib 3, PLK1 kinase inh -13, CYP2C19 inhib 5 and CYP2C9 activ 1.
Screening O=C(CCC(=O)c1cccs1)OCC(=O)N1CCN(C(=O)c2ccco2)CC1 returned PLK1 PBD inh 30, CYP2C19 act 0.9, CYP2C9 inhib 12, PLK1 kinase inh -15, CYP2C19 inhib 12 and CYP2C9 activ 0.9.
